Assay results reported in PubChem BioAssay (NCATS).
Records with an inconclusive call do not appear. Activity calls are given as the source filed them. Unless noted, calls follow the shape of the full dose curve.

Experiments:
[1] = Cell Viability - BJ (AID 421); conditions: BJ fibroblast viability, qHTS;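 also: potency is read from the fitted curve at half-maximal effect; cells exposed to compound for 40 hours at 37 °C before readout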
In short: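 Cytotoxicity as drop in intracellular ATP (CellTiter-Glo, 20 min RT) after 40 hr compound exposure of BJ fibroblasts at 37 °C. Titrations scaled between DMSO and 100 uM tamoxifen, Hill-fitted for AC50.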

[2] = Cell Viability - Jurkat (AID 426;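 active = dose-dependent loss of cell ATP signal giving a full or clear fitted curve, ranked by lower potency value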;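 also: potency is read from the fitted curve at half-maximal effect; cells exposed to compound for 40 hours at 37 °C before ATP read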); conditions: qHTS
In short: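 Cells of the human T-cell leukemia line Jurkat (E6-1) are seeded at 5000 per well, treated with compound across a concentration range for 40 hours at 37 °C, then lysed with CellTiter-Glo; luminescence reports ATP.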

[3] = Cell Viability - Hek293 (AID 427;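 active = compounds whose dose-response curve shows a full or clear partial loss of cell viability, called from curve shape rather than a numeric limit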;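 also: potency is read from the fitted curve at half-maximal effect; cells exposed to compound for 40 hours at 37 °C before reading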); conditions: qHTS
In short: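 Luminescent ATP content (CellTiter-Glo, 20 min at room temperature) was measured after a 40 hr, 37 °C compound exposure of HEK293 cells. AC50 values came from Hill-equation fits of qHTS concentration-response data normalized to DMSO and 100 uM tamoxifen.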

[4] = Cell Viability - HepG2 (AID 433); conditions: qHTS;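 also: potency is read from the fitted curve at half-maximal effect; potency for ATP loss meaning cytotoxicity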
In short: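 HepG2 hepatocellular carcinoma cells (1500/well) were treated with compounds for 40 h at 37 °C in complete medium; intracellular ATP was read by CellTiter-Glo luminescence. Data were normalized to DMSO and 100 uM tamoxifen, and AC50 came from Hill fits.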

[5] = Cell Viability - MRC5 (AID 434); conditions: MRC5 lung fibroblast viability, qHTS;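 also: potency is read from the fitted curve at half-maximal effect; potency reflects cytotoxicity seen as loss of intracellular ATP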
In short: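 AC50 values come from Hill-equation fits of intracellular ATP loss, measured by CellTiter-Glo luminescence. Normal lung fibroblasts (MRC5) had 40 hr compound treatment at 37 C, normalized between DMSO and 100 uM tamoxifen.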

[6] = Cell Viability - SK-N-SH (AID 435); conditions: SK-N-SH neuroblastoma cell viability qHTS;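 also: potency is read from the fitted curve at half-maximal effect; compound exposure lasted 40 h at 37 °C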
In short: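 SK-N-SH human neuroblastoma cells (1500/well) were exposed to compounds in complete medium for 40 h at 37 °C, and intracellular ATP was then measured by CellTiter-Glo luminescence. AC50 was taken from Hill fits, normalized to DMSO and 100 uM tamoxifen.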

[7] = target: Mitogen-activated protein kinase 10 (Mus musculus) (UniProt Q61831); experiment: JNK3 AlphaScreen Assay (AID 530; active = well fitted curve in either direction with a large enough effect, not every such curve was filed as active;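 also: kinase came from lysate of stimulated human HepG2 cells; signal reports phosphorylation of biotinylated GST-cJun 1-79 at Ser73 with 10 µM ATP; % is scaled to controls: 0 for no effect and ±100 for the full control effect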); conditions: JNK3 lysate, c-Jun phosphorylation; series mostly up to 57.1 µM
In short: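 qHTS titrations with 15 min compound pre-incubation before adding ATP (10 uM final). Read-out: AlphaScreen of Ser73-phosphorylated biotin-GST-cJun using HepG2 lysate JNK3 activated by IL-1β and TNFα.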

[8] = Cell Viability - N2a (AID 540; active = well fitted curve in the direction sought with a large enough effect; an effect the other way counts as inactive or inconclusive;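 also: plate controls were DMSO alone for no effect and tamoxifen control for full effect; nearly all actives have a fitted effect of over 45% in size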); conditions: N2a mouse neuroblastoma cell viability; activity change, negative = cytotoxicity: at 92.2 µM (top of the series)
In short: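 Cytotoxicity was scored as loss of cellular ATP in N2a cells, a mouse neuroblastoma line. Compounds are applied in a qHTS concentration series for 40 hr at 37 °C.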

[9] = Cell Viability - NIH 3T3 (AID 541; active = well fitted curve in the direction sought with a large enough effect; an effect the other way counts as inactive or inconclusive;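 also: plate controls were DMSO alone for no effect and tamoxifen positive control for full effect; nearly all actives have a fitted effect of over 25% in size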); conditions: NIH 3T3 cell viability, qHTS; activity change, negative = cytotoxicity: at 92.2 µM (top of the series)
In short: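 Cells seeded at 1000/well, rested 5 hr at 37 °C, then dosed and incubated 40 hr at 37 °C. CellTiter-Glo added, 20 min room temperature, luminescence read. AC50 by Hill fit.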

[10] = Cell Viability - HUV-EC-C (AID 542; active = well fitted curve in the direction sought with a large enough effect; an effect the other way counts as inactive or inconclusive; also: % is scaled to controls: 0 for no effect and ±100 for the full control effect; nearly all actives have a fitted effect of over 35% in size); conditions: HUV-EC-C endothelial cell viability, qHTS; series mostly up to 92.2 µM
In short: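 Cells were seeded at 1000 per well and incubated 5 hr at 37 °C before compound addition. After 40 hr at 37 °C, CellTiter-Glo reagent was added for 20 min and luminescence read. AC50 values came from Hill-equation modelling.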

CCCCCNCCCCC
inactive: Potency [1] > 92 µM | Potency [2] > 92 µM | Potency [3] > 92 µM | Potency [4] > 92 µM | Potency [5] > 92 µM | Potency [6] > 92 µM | outcome [7] | activity change, negative = cytotoxicity [8] 0.97% | Potency [9]

Nc1ccccc1S(=O)(=O)O
inactive: Potency [1] > 92 µM | Potency [2] > 92 µM | Potency [3] > 92 µM | Potency [4] > 92 µM | Potency [5] > 92 µM | Potency [6] > 92 µM | outcome [7] | activity change, negative = cytotoxicity [8] 4.97% | Potency [9]

C=C(C)C(=O)OCCCCCCCCCC
inactive: Potency [1] > 92 µM | Potency [2] > 92 µM | Potency [3] > 92 µM | Potency [4] > 92 µM | Potency [5] > 92 µM | Potency [6] > 92 µM | outcome [7] | activity change, negative = cytotoxicity [8] 3.17% | Potency [9]

CNC(=O)N(c1ccccc1)c1ccccc1
inactive: Potency [1] > 92 µM | Potency [2] > 92 µM | Potency [3] > 92 µM | Potency [4] > 92 µM | Potency [5] > 92 µM | Potency [6] > 92 µM | outcome [7] | activity change, negative = cytotoxicity [8] -1.02% | Potency [9]

O=[N+]([O-])c1c(Cl)cc(Cl)cc1Cl
inactive: Potency [1] > 92 µM | Potency [2] > 92 µM | Potency [3] > 92 µM | Potency [4] > 92 µM | Potency [5] > 92 µM | Potency [6] > 92 µM | outcome [7] | activity change, negative = cytotoxicity [8] 3.57% | Potency [9] | Potency [10]

CN(C)c1cccc(O)c1
inactive: Potency [1] > 92 µM | Potency [2] > 92 µM | Potency [3] > 92 µM | Potency [4] > 92 µM | Potency [5] > 92 µM | Potency [6] > 92 µM | outcome [7] | activity change, negative = cytotoxicity [8] -1.51% | Potency [9] | Potency [10]

CCCCCO
inactive: Potency [1] > 92 µM | Potency [2] > 92 µM | Potency [3] > 92 µM | Potency [4] > 92 µM | Potency [5] > 92 µM | Potency [6] > 92 µM | outcome [7] | activity change, negative = cytotoxicity [8] 3.49% | Potency [9] | Potency [10]

NC(=O)CCCCC(N)=O
inactive: Potency [1] > 92 µM | Potency [2] > 92 µM | Potency [3] > 92 µM | Potency [4] > 92 µM | Potency [5] > 92 µM | Potency [6] > 92 µM | outcome [7] | activity change, negative = cytotoxicity [8] -5.03% | Potency [9] | Potency [10]

FC(F)(F)c1ccccc1Cl
inactive: Potency [1] > 92 µM | Potency [2] > 92 µM | Potency [3] > 92 µM | Potency [4] > 92 µM | Potency [5] > 92 µM | Potency [6] > 92 µM | outcome [7] | activity change, negative = cytotoxicity [8] -3.42% | Potency [9] | Potency [10]

CCCCC(C=O)CC (stereo unspecified)
inactive: Potency [1] > 92 µM | Potency [2] > 92 µM | Potency [3] > 92 µM | Potency [4] > 92 µM | Potency [5] > 92 µM | Potency [6] > 92 µM | outcome [7] | activity change, negative = cytotoxicity [8] 2.46% | Potency [9] | Potency [10]

CC(C)(C)c1ccc(OCC2CO2)cc1 (stereo unspecified)
inactive: Potency [1] > 92 µM | Potency [2] > 92 µM | Potency [3] > 92 µM | Potency [4] > 92 µM | Potency [5] > 92 µM | Potency [6] > 92 µM | outcome [7] | activity change, negative = cytotoxicity [8] -14.9% | Potency [9] | Potency [10]

c1ccc2c(c1)ccc1ncccc12
inactive: Potency [1] > 92 µM | Potency [2] > 92 µM | Potency [3] > 92 µM | Potency [4] > 92 µM | Potency [5] > 92 µM | Potency [6] > 92 µM | outcome [7] | activity change, negative = cytotoxicity [8] -0.126% | Potency [9] | Potency [10]

N#Cc1ccccc1
inactive: Potency [1] > 92 µM | Potency [2] > 92 µM | Potency [3] > 92 µM | Potency [4] > 92 µM | Potency [5] > 92 µM | Potency [6] > 92 µM | outcome [7] | activity change, negative = cytotoxicity [8] 6.76% | Potency [9] | Potency [10]

C1CCCC1
inactive: Potency [1] > 92 µM | Potency [2] > 92 µM | Potency [3] > 92 µM | Potency [4] > 92 µM | Potency [5] > 92 µM | Potency [6] > 92 µM | outcome [7] | activity change, negative = cytotoxicity [8] 7.78% | Potency [9] | Potency [10]

O=C(Cl)c1cccc([N+](=O)[O-])c1
inactive: Potency [1] > 92 µM | Potency [2] > 92 µM | Potency [3] > 92 µM | Potency [4] > 92 µM | Potency [5] > 92 µM | Potency [6] > 92 µM | outcome [7] | activity change, negative = cytotoxicity [8] 5.21% | Potency [9] | Potency [10]

O=C1OC(=O)c2c(Br)c(Br)c(Br)c(Br)c21
inactive: Potency [1] > 92 µM | Potency [2] > 92 µM | Potency [3] > 92 µM | Potency [4] > 92 µM | Potency [5] > 92 µM | Potency [6] > 92 µM | outcome [7] | activity change, negative = cytotoxicity [8] -3.13% | Potency [9] | Potency [10]

Cc1ccc(C(=O)O)cc1
inactive: Potency [1] > 92 µM | Potency [2] > 92 µM | Potency [3] > 92 µM | Potency [4] > 92 µM | Potency [5] > 92 µM | Potency [6] > 92 µM | outcome [7] | activity change, negative = cytotoxicity [8] 3.7% | Potency [9] | Potency [10]
